Results reported in PubChem BioAssay (Tox21).
Several values for one entry are separate records, joined by “and”; a condition that tells them apart may be missing. Equal entries are not always repeated. Records with an inconclusive call do not appear. The source holds several records for some structures; these can differ, active in one and inactive in another. Activity calls are given as the source filed them. Unless noted, the call rests on the fitted dose curve; in most records, active means well fitted curve in the direction sought with a large enough effect in the repeat runs; inconclusive means weak or mixed curves; inactive means no such curve, though single readings can be large; an effect the other way counts as inactive or inconclusive.

How the values were obtained:
[1] = qHTS assay to identify small molecule antagonists of the vitamin D receptor (VDR) signaling pathway - cell viability counter screen (AID 743225); further: nearly all actives have a fitted effect of over 50% in size; further: potency means the concentration at half of the fitted maximal effect
Summary of the method: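 VDR-bla HEK 293T cells, 4 h pre-incubation at 37C, then compound plus 1-alpha,25-dihydroxyvitamin D3 (3 nM final) for 16 h. After the beta-lactamase FRET read, CellTiter-Glo was added to the same wells; luminescence after 30 min at room temperature.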

[2] = qHTS assay to identify small molecule antagonists of the retinoid-related orphan receptor gamma (ROR-gamma) signaling pathway - cell viability counter screen (AID 1159520); further: nearly all actives have a fitted effect of over 50% in size; further: potency means the concentration at half of the fitted maximal effect
Summary of the method: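 Tet-on ROR gamma CHO cells (1,000/well) were plated 4 hr, given compounds in DMSO for 2 hr at 37 C, then induced with 1 uM final doxycycline for 16 hr. Viability was read as ATP by CellTiter-Glo luminescence after 30 min.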

[3] = target: Nuclear receptor ROR-gamma (Homo sapiens) (UniProt P51449); test: qHTS assay to identify small molecule antagonists of the retinoid-related orphan receptor gamma (ROR-gamma) signaling pathway (AID 1159521; further: nearly all actives have a fitted effect of over 50% in size; further: potency means the concentration at half of the fitted maximal effect)
Summary of the method: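 Tet-on RORγ CHO cells carrying a ROR response element–luciferase reporter were pretreated with compounds for 2 h, then induced with 1 uM (final) doxycycline hyclate for 16 h at 37 C. Antagonism was read as decreased ONE-Glo luminescence.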

[4] = qHTS assay to identify small molecule agonists of the AP-1 signaling pathway - cell viability counter screen (AID 1159525; calls by dose curve; further: nearly all actives have a fitted effect of over 55% in size; further: potency means the concentration at half of the fitted maximal effect)
Summary of the method: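 ME-180 AP-1-bla, 2500 cells/well, Opti-MEM + 0.5% dialyzed FBS; overnight 37 °C; cpd 15-pt titration, 5 h 37 °C; CellTiter-Glo 30 min RT; luminescence read; normalised to TOAB and DMSO controls.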

[5] = qHTS assay to identify small molecule agonists of the AP-1 signaling pathway (AID 1159526; calls by dose curve; further: potency means the concentration at half of the fitted maximal effect)
[6] = target: Retinoic acid receptor RXR-alpha (Homo sapiens) (UniProt P19793); test: qHTS assay to identify small molecule agonists of the RXR signaling pathway (AID 1159527; calls by dose curve; further: on the % scale 0 is the no-effect control and ±100 the full control effect; nearly all actives have a fitted effect of over 35% in size)
Summary of the method: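 GeneBLAzer RXR-alpha-UAS-bla HEK 293T cells in medium with 2% charcoal-stripped FBS, pre-incubated 5 hr at 37 C, then exposed to compounds 16 hr. Beta-lactamase reporter read by FRET substrate, 2 hr room temperature, 460/530 nm emission.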

[7] = qHTS assay to identify small molecule antagonists of the retinoid acid receptor (RAR) signaling pathway - cell viability counter screen (AID 1159551); further: on the % scale 0 is the no-effect control and ±100 the full control effect; nearly all actives have a fitted effect of over 35% in size
Summary of the method: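 Cytotoxicity counter screen in C3RL4 cells: 6 h compound exposure with 1 uM retinol (final), viability from cellular ATP by luminescence.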

[8] = qHTS assay to identify small molecule antagonists of the retinoic acid receptor (RAR) signaling pathway (AID 1159552; further: nearly all actives have a fitted effect of over 50% in size; further: potency means the concentration at half of the fitted maximal effect)
Summary of the method: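 RARE-luc C3RL4 cells; cpds + 1 uM (final) retinol, 6 hr, 37 C/5% CO2; luciferase reagent, 30 min RT, luminescence readout. Inhibitors of retinol-driven signal scored.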

[9] = qHTS assay to identify small molecule agonists of the retinoic acid receptor (RAR) signaling pathway (AID 1159553); conditions: C3RL4 RARE luciferase reporter, agonist, 6 h; activation: at 73.3 µM (top of the series) unless noted; further: potency means the concentration at half of the fitted maximal effect
Summary of the method: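 Agonist activity was scored in C3RL4 cells bearing a retinoic acid response element luciferase construct. Cells were treated with compounds for 6 hr at 37 C, and luciferase signal was measured as luminescence.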

[10] = qHTS assay to identify small molecule antagonists of the estrogen related receptor (ERR) signaling pathway - cell viability counter screen (AID 1224818);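 further: viability measured after 17.5 h of compound exposure; on the % scale 0 is the no-effect control and ±100 the full control effect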
Summary of the method: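 Cells carrying the ERR pathway reporter were seeded and incubated for 6 hours before compound addition. After a 17.5-hour exposure at 37 C, live-cell protease activity was measured by CellTiter-Fluor fluorescence following 30 minutes of incubation.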

[11] = qHTS assay to identify small molecule antagonists of the estrogen related receptor (ERR) signaling pathway (AID 1224819)
Summary of the method: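 Compounds dissolved in DMSO were pin-transferred onto ERR cells that had been plated 6 h earlier, and cells were then incubated 18 h at 37 C; signal was luciferase luminescence via One-Glo.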

[12] = qHTS assay to identify small molecule agonists of the estrogen related receptor (ERR) signaling pathway (AID 1224820); further: on the % scale 0 is the no-effect control and ±100 the full control effect
Summary of the method: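 ERR reporter cell line (from NTP), 2,000 cells/well, incubated 6 h before compound addition, then 18 h at 37 C. Luminescence measured 30 min after One-Glo reagent at room temperature.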

[13] = system: estrogen-related receptor alpha (ERRalpha) with PGC-1alpha coactivator, human; test: qHTS assay to identify small molecule antagonists of the estrogen related receptor signaling pathway with the pleiotropic PPARgamma coactivator (PGC) (AID 1224821; calls by dose curve)
Summary of the method: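 PGC/ERR reporter cell line, plated 6 h before compound addition, then exposed 18 h at 37 °C. Luciferase activity read by luminescence 30 min after One-Glo addition; decrease indicates antagonism.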

[14] = qHTS assay to identify small molecule antagonists of the estrogen related receptor signaling pathway with the pleiotropic PPARgamma coactivator (PGC) cell viability counter screen (AID 1224822;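 further: viability read after 17.5 h compound exposure; on the % scale 0 is the no-effect control and ±100 the full control effect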)
Summary of the method: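 Seed PGC/ERR cells (2,000/well); incubate 6 h at 37 C/5% CO2; pin-transfer compounds in DMSO; incubate 17.5 h at 37 C; add CellTiter-Fluor; after 30 min read fluorescence.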

[15] = qHTS assay to identify small molecule agonists of the estrogen related receptor signaling pathway with the pleiotropic PPARgamma coactivator (PGC) (AID 1224823); further: on the % scale 0 is the no-effect control and ±100 the full control effect
Summary of the method: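 PGC/ERR reporter cells seeded 6 h, then exposed to compounds (23 nL in DMSO) for 18 h at 37 C. One-Glo luciferase luminescence read after 30 min at room temperature.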

[16] = qHTS assay to identify small molecule antagonists of the estrogen related receptor (ERR) signaling pathway from Tox21 library - cell viability counter screen (AID 1224834); further: nearly all actives have a fitted effect of over 30% in size; further: potency means the concentration at half of the fitted maximal effect
Summary of the method: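 Cytotoxicity of test substances is gauged in the same ERR cells used for the antagonist screen, after 17.5 h of compound treatment at 37 C, by CellTiter-Fluor fluorescence measured after 30 min.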

[17] = qHTS assay to identify small molecule agonists of the endoplasmic reticulum stress response signaling pathway (AID 1159516; active means well fitted activation curve with a large enough effect in the signal ratio in the repeat runs, not every such curve was filed as active; the % refers to the signal ratio; further: on the % scale 0 is the no-effect control and ±100 the full control effect)
Summary of the method: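 Tox21 10K library screened in quantitative HTS format on ESRE-bla HeLa cells, a beta-lactamase reporter under ER stress response element control; 5 hr treatment, FRET read.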

[18] = qHTS assay to identify small molecule agonists of the endoplasmic reticulum stress response signaling pathway - cell viability counter screen (AID 1159517; calls by dose curve; further: nearly all actives have a fitted effect of over 50% in size; further: potency means the concentration at half of the fitted maximal effect)
Summary of the method: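 CellTiter-Glo was added to wells already read for beta-lactamase FRET, and luminescence was recorded 30 min later. Cells: ESRE-bla HeLa, 1,500 per well, compound exposure 5 hr at 37 C.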

[19] = qHTS assay to identify small molecule agonists of the RXR signaling pathway - cell viability counter screen (AID 1159529); further: nearly all actives have a fitted effect of over 50% in size; further: potency means the concentration at half of the fitted maximal effect
Summary of the method: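 RXR-alpha-UAS-bla HEK 293T cells in medium with 2% charcoal-stripped FBS were preincubated 5 hr, then exposed to compounds for 16 hr at 37 C. Viability was read as CellTiter-Glo luminescence after 30 min at room temperature.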

Sequence of Retinoic acid receptor RXR-alpha (Homo sapiens) (P19793 whole entry, looked up): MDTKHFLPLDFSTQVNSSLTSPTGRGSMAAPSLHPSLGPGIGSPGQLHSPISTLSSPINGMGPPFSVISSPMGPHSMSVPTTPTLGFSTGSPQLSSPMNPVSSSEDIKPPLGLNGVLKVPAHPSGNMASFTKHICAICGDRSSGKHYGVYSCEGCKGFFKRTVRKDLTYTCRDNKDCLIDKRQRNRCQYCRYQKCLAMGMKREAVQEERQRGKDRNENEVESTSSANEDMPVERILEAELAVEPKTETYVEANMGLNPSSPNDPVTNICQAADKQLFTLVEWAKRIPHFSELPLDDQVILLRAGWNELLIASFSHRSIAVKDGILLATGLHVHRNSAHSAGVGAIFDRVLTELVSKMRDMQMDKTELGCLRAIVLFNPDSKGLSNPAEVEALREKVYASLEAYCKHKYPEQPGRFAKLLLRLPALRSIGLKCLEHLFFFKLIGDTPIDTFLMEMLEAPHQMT

Cc1cc(C(C)(C)C)cc(C)c1CC1=NCCN1
inactive: Potency [1] | Potency [2] | Potency [3] | Potency [4] | Potency [5] | Potency [6] | Potency [7] | Potency [8] | Potency [9] | outcome [10] | Potency [11] | outcome [12] | Potency [13] | Potency [14] | outcome [15] | Potency [16]

CC1(C)CCC[C@]2(C)[C@H]3CC(=O)O[C@]3(C)CC[C@@H]12
inactive: Potency [1] | Potency [17] | Potency [3] | Potency [9] | Potency [16]

Nc1ccc(C(=O)O)c(O)c1
inactive: Potency [1] | Potency [18] | Potency [2] | Potency [3] | Potency [4] | Potency [5] | Potency [6] | Potency [19] | Potency [7] | Potency [8] | Potency [9]

CCN(CC)C(=O)c1cc(S(=O)(=O)Cc2ccccc2)c(N2CCC(c3ccccc3)CC2)cc1N(CC)CCN(C)C
active: Potency [1] 17.2 µM | Potency [3] 21.4 µM | Potency [4] 17.2 µM | Potency [19] 15.3 µM | Potency [8] 21.4 µM | Potency [16] 19.1 µM
inactive: Potency [17] | Potency [9]

CCCCCCCC/C=C\CCCCCCCCN
inactive: Potency [17] | Potency [3] | Potency [4] | Potency [5] | Potency [6] | Potency [19]

Cc1ccc(O)c(N)c1
inactive: Potency [1] | Potency [17] | Potency [2] | Potency [3] | Potency [4] | Potency [19] | Potency [7] | Potency [8]
active: Potency [5] 55 µM | Potency [9] 21.7 µM | Potency [16] 61.2 µM

COc1cccc2c1C(=O)c1c(O)c3c(c(O)c1C2=O)C[C@@](O)(C(C)=O)C[C@@H]3O[C@H]1C[C@H](N)[C@H](O)[C@H](C)O1
inactive: Potency [1] | Potency [4] | Potency [7]
active: Potency [18] 0.952 µM | Potency [2] 13.8 µM and 15 µM | Potency [16] 30.8 µM and 473 nM
30.8 µM (active) and inactive: Potency [3]

COc1cc2nc(N3CCN(C(=O)c4ccco4)CC3)nc(N)c2cc1OC
inactive: Potency [17] | viability change, negative = cytotoxic [4] -7.1% [at 15.8 µM] | activation [5] 3.7% [at 15.8 µM] | activation [6] -11.7% [at 15.8 µM] | activity change, negative = cytotoxicity [7] -9.47% [at 19 µM]

O=C(O)Cc1ccccc1Nc1c(Cl)cccc1Cl
inactive: Potency [1] | Potency [18] | Potency [2] | Potency [3] | Potency [4] | Potency [5] | Potency [19] | Potency [7] | outcome [10] | Potency [14] | Potency [16]

CC1=CCC(=C(C)C)CC1
inactive: Potency [1] | Potency [17] | Potency [2] | Potency [4] | Potency [5] | Potency [6] | Potency [19] | Potency [7] | Potency [16]

O=C(/C=C/c1ccc(O)c(O)c1)O[C@@H](C(=O)O)[C@@H](OC(=O)/C=C/c1ccc(O)c(O)c1)C(=O)O
inactive: Potency [17] | Potency [2] | Potency [3] | Potency [4] | Potency [5] | Potency [6] | Potency [19] | Potency [7] | Potency [8] | Potency [9]

OCCN1CCN(CCCN2c3ccccc3Sc3ccc(C(F)(F)F)cc32)CC1
inactive: Potency [17] | Potency [2] | Potency [4] | Potency [7] | outcome [12] | Potency [13]
active: Potency [1] 23.9 µM | Potency [19] 23.9 µM | Potency [16] 29.8 µM

C#Cc1ccc(-c2ccccc2F)cc1
inactive: Potency [1] | Potency [2] | Potency [3] | Potency [4] | Potency [5] | Potency [6] | Potency [19] | Potency [7] | Potency [8] | Potency [9] | Potency [16]

CC[C@H](C)COC(=O)/C=C/c1ccc(N=Cc2ccc(OC)cc2)cc1
inactive: Potency [17] | Potency [18] | Potency [3]
active: Potency [9] 1.22 µM

CCCNCCC
inactive: Potency [1] | Potency [2] | Potency [3] | Potency [4] | Potency [5] | Potency [6] | Potency [19] | Potency [7] | Potency [9] | Potency [16]

CCCCCCCCCCC[C@@H](C[C@@H]1OC(=O)[C@H]1CCCCCC)OC(=O)[C@H](CC(C)C)NC=O
active: Potency [2] 11.9 µM | Potency [3] 16.8 µM
inactive: Potency [4] | Potency [5] | Potency [6] | Potency [19] | Potency [7] | Potency [8] | Potency [9] | Potency [16]

O=C1CCCCCCCCCCCCCCCO1
inactive: Potency [1] | Potency [2] | Potency [3] | Potency [4] | Potency [5] | Potency [6] | Potency [19] | Potency [7] | Potency [8] | Potency [16]

CCO[C@@H]1O[C@H](C(COCc2ccccc2)OCc2ccccc2)[C@H](OCc2ccccc2)[C@H]1O (some centres undefined)
active: Potency [16] 26.6 µM
inactive: Potency [1] | Potency [17] | Potency [7]

CCCCN(CCCC)CC(O)c1cc(Cl)cc2c1-c1ccc(Cl)cc1/C2=C/c1ccc(Cl)cc1 (centres undefined)
inactive: Potency [17] | Potency [4] | Potency [7] | Potency [9] | outcome [10] | Potency [11] | outcome [12] | Potency [13] | Potency [14] | outcome [15]
active: Potency [3] 29.8 µM | Potency [16] 26.6 µM
